Measurements published in PubChem BioAssay AID1159580 (chemical genetic matrix, 2015).
Values joined by “and” are separate entries in the source; they are usually repeats but may differ in a detail not shown here. Equal entries are not always repeated. Among all 5,500 compounds or so, about 2,000 (36%) were called active. Another 18% or so got no clear call; they are omitted. Rule as the data show it: active = normalized growth mostly below about 0.91 (no sharp cut-off); inconclusive = no clear call, values can overlap the other calls; inactive = mostly above about 0.92. The list shows a part of the results.

Experiment: chemical genetic growth profiling, strain panel (AID 1159580);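 also: tested at 20 µM; growth read once vehicle control cultures reached saturation at 30 °C; 1 = growth at the plate median or of vehicle wells; lower values mean less growth of the strain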
Settings: S. cerevisiae deletion strains, growth OD

Measured: normalized growth

COc1ccc2c(=O)c(CC(=O)O)coc2c1
inactive: locus YAL021C, strain ccr4, hits give low values 1.01 | locus YAL026C, strain drs2, hits give low values 0.984 | locus YAL030W, strain snc1, hits give low values 0.983 | locus YBL061C, strain skt5, hits give low values 0.989 | locus YBR009C, strain hhf1, hits give low values 0.987 | locus YBR021W, strain FUR4, hits give low values 1.02 | locus YBR023C, strain chs3, hits give low values 0.999 | locus YBR171W, strain sec66, hits give low values 0.956 | locus YBR229C, strain ROT2, hits give low values 1 | locus YBR231C, strain swc5, hits give low values 0.972 | locus YBR279W, strain paf1, hits give low values 0.997 | locus YCL011C, strain gbp2, hits give low values 0.995 | locus YCL016C, strain dcc1, hits give low values 1.04 | locus YCL029C, strain bik1, hits give low values 1 | locus YCL061C, strain MRC1, hits give low values 1 | locus YCL069W, strain vba3, hits give low values 0.975 | locus YCR088W, strain abp1, hits give low values 0.971 | locus YDL005C, strain med2, hits give low values 0.985 | locus YDL035C, strain GPR1, hits give low values 1.03 | locus YDL040C, strain nat1, hits give low values 0.979 | locus YDL074C, strain BRE1, hits give low values 1.05 | locus YDL101C, strain DUN1, hits give low values 0.987 | locus YDL134C, strain PPH21, hits give low values 1.01 | locus YDL185W, strain tfp1, hits give low values 0.984 | locus YDL192W, strain arf1, hits give low values 1.01 | locus YDR001C, strain nth1, hits give low values 0.995 | locus YDR069C, strain doa4, hits give low values 0.953 | locus YDR101C, strain arx1, hits give low values 1.04 | locus YDR137W, strain rgp1, hits give low values 1 | locus YDR159W, strain sac3, hits give low values 0.926 | locus YDR162C, strain NBP2, hits give low values 1.05 | locus YDR195W, strain ref2 0.964 | locus YDR297W, strain sur2, hits give low values 0.965 | locus YDR318W, strain mcm21, hits give low values 0.991 | locus YDR334W, strain swr1, hits give low values 0.968 | locus YDR335W, strain msn5, hits give low values 0.987 | locus YDR388W, hits give low values 1 | locus YDR392W, strain spt3, hits give low values 0.939 | locus YDR502C, strain sam2, hits give low values 0.991 | locus YEL003W, strain gim4, hits give low values 0.98 | locus YEL037C, strain rad23, hits give low values 0.977 | locus YEL061C, strain CIN8 (second series), hits give low values 0.973 | locus YEL061C, strain CIN8, hits give low values 1.01 | locus YER015W, strain faa2, hits give low values 0.976 | locus YER016W, strain bim1, hits give low values 0.986 | locus YER110C, hits give low values 0.976 | locus YER111C, strain swi4, hits give low values 0.981 | locus YER155C, strain BEM2 (second series), hits give low values 0.981 | locus YER155C, strain BEM2, hits give low values 0.989 | locus YER167W, strain BCK2, hits give low values 1.01 | locus YFR010W, strain ubp6, hits give low values 0.969 | locus YGL078C, strain dbp3, hits give low values 0.96 | locus YGL086W, strain mad1, hits give low values 1.02 | locus YGL167C, strain pmr1, hits give low values 0.992 | locus YGL173C, strain kem1, hits give low values 0.982 | locus YGL227W, strain vid30, hits give low values 0.984 | locus YGL240W, strain doc1, hits give low values 0.951 | locus YGL248W, strain PDE1, hits give low values 1.01 | locus YGL253W, strain hxk2, hits give low values 0.961 | locus YGR078C, strain PAC10, hits give low values 1.01 | locus YGR135W, strain pre9, hits give low values 0.949 | locus YGR252W, strain gcn5, hits give low values 0.987 | locus YHR013C, strain ard1, hits give low values 1.02 | locus YHR027C, strain rpn1, hits give low values 0.969 | locus YHR030C, strain SLT2, hits give low values 1.01 | locus YHR079C, strain IRE1 (second series), hits give low values 0.984 | locus YHR079C, strain IRE1, hits give low values 0.991 | locus YHR094C, strain hxt1, hits give low values 0.983 | locus YHR129C, strain ARP1, hits give low values 1 | locus YHR142W, strain chs7, hits give low values 0.995 | locus YHR200W, strain rpn10, hits give low values 1.01 | locus YIL066C, strain RNR3, hits give low values 1 | locus YIL073C, strain SPO22, hits give low values 0.974 | locus YIL125W, strain kgd1, hits give low values 1 | locus YIR030C, strain dcg1, hits give low values 1 | locus YJL092W, strain hpr5, hits give low values 0.974 | locus YJL095W, strain BCK1 (second series), hits give low values 0.962 | locus YJL095W, strain BCK1, hits give low values 1.01 and 1.02 | locus YJL115W, strain asf1, hits give low values 0.984 | locus YJL129C, strain trk1, hits give low values 0.996 | locus YJL134W, strain LCB3, hits give low values 0.999 | locus YJL154C, strain vps35, hits give low values 0.987 | locus YJL164C, strain tpk1, hits give low values 1.01 | locus YJL166W, strain qcr8, hits give low values 0.973 | locus YJL168C, strain set2, hits give low values 0.987 | locus YJL187C, strain SWE1 (second series), hits give low values 0.993 | locus YJL187C, strain SWE1, hits give low values 0.977 | locus YJR043C, strain POL32, hits give low values 1.05
